# Results filed as inconclusive are left out. Activity calls are given as the source filed them. Calls follow the shape of the dose curve; as a rule, active = well fitted inhibition curve with a large enough effect; inconclusive = small, poorly fitted or top-dose-only effect; inactive = flat fitted curve, though single readings scatter.
# Molecular target: Aldehyde dehydrogenase, mitochondrial (Homo sapiens) (UniProt P05091)
# Experiment: qHTS for Inhibitors of the Aldehyde Dehydrogenase Family (ALDH2) Primary screen (AID 2061308);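 also: plate controls were vehicle for no effect and reference inhibitor for full effect; nearly all actives have a fitted effect of over 55% in size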
# Details: ALDH2 enzyme inhibition qHTS, 1536-well; series mostly up to 56 µM; activity change, negative = inhibition: at the top concentration
row,Structure (SMILES),"activity change, negative = inhibition"
1,CNc1oc(-c2cccc(Cl)c2Cl)nc1C#N,1.79% (inactive)
2,COc1ccc(-c2ccc(=O)n(CC(=O)NCCc3ccccc3)n2)cc1OC,11.7% (inactive)
3,c1ccc(CNCc2nnc(-c3cc4ccccc4[nH]3)o2)cc1,9.25% (inactive)
4,COc1cccc(C2c3c(ncn(-c4ccc(C)cc4)c3=N)Oc3ccc4ccccc4c32)c1 (stereo not drawn),-1.83% (inactive)
5,O=C(O)Cc1cc(F)c(S(=O)(=O)N2CCN(S(=O)(=O)c3ccc4c(c3)OCCO4)CC2)cc1F,-2.86% (inactive)
6,Cn1c2ccsc2c2cnn(Cc3ccccc3F)c(=O)c21,14.8% (inactive)
7,Cc1cnc(-c2ccccc2C(C)C)nc1NCC1CCN(C2COC2)CC1,-3.78% (inactive)
8,CN(CCc1cnc[nH]1)c1ncnc2ccc(-c3ccc4c(c3)OCO4)cc12,13.6% (inactive)
9,CC(O)c1ccc(-c2ccc3ncnc(NCCc4cnc[nH]4)c3c2)o1 (stereo not drawn),-14.9% (inactive)
10,Cc1ccc(-c2ccc(=O)n(CC(=O)NCc3ncc[nH]3)n2)cc1,1.82% (inactive)
11,CCN(CC)c1ccc(NC(=O)CN(C)Cc2c(O)ccc3ccccc23)cc1,-1.54% (inactive)
12,Cn1nnnc1Sc1ncnc2scc(-c3ccc(Cl)cc3)c12,-3.59% (inactive)
13,CCNC(=O)c1ccc(-c2ccc3ncnc(NCc4nc(C)cs4)c3c2)o1,-4.9% (inactive)
14,Cc1cc(-c2nnc3n2CCCCC3)c(C)n1-c1ccncc1,-2.83% (inactive)
15,Cc1ccc(S(=O)(=O)Nc2cccc3ccc(C)nc23)cc1,4.3% (inactive)
16,Cc1ccc(OCCn2c(CCNC(=O)c3ccccc3C)nc3ccccc32)cc1,-3.49% (inactive)
17,COc1cc(-c2no[n+]([O-])c2C#N)cc(OC)c1OC,-3.22% (inactive)
18,COc1ccccc1C(=O)N1CCc2cc(-c3nc(NC(=O)Cc4ccc5c(c4)OCO5)sc3C)ccc21,-10.8% (inactive)
